Consider 40 molecules from PubChem BioAssay (NCI).

About 79,000 compounds went through this panel and 15% of them were active in at least one assay; those are over-represented in the sample as a whole. Activity calls are given as the source filed them. Rule as the data show it: active = growth inhibition above about 70%; inactive = the rest.

The first assay in a line: NCI Yeast Anticancer Drug Screen. Data for the sgs1 mgt1 strain (AID 161).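 Also: 0% = growth of cultures given vehicle only.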 The conditions noted are these: S. cerevisiae sgs1 mgt1 strain, at 50.0 µM, hits give high values. An outline of the steps: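 This yeast growth screen uses a strain with defined DNA-repair lesions; compound-treated growth is compared with vehicle-treated growth.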
On to `Cc1cc(O)oc(=O)c1`, for which the growth inhibition is -7.2% (inactive).
Regarding `CCCCCCCCC1C(CCCCCCCC(=O)OC)C2(Cl)C(Cl)=C(Cl)C1(Cl)C2(Cl)Cl` (stereo not given), the growth inhibition was -1.05% (inactive).
The same measure, in the same setting: for `CCOC(=O)C(=CNc1cccc(Cl)c1)C(=O)OCC` the value was -18.9% (inactive); for `COc1cc(C2C(C(=O)Nc3ccccc3C)=C(C)NC(C)=C2C(=O)Nc2ccccc2C)ccc1O`, -16.6% (inactive).
Turning to `O=C(COc1ccc2c(=O)cc(-c3ccc(Cl)cc3)oc2c1)N1CCN(c2ccccc2)CC1`, the growth inhibition is -8.8% (inactive).
On to `O=C(Cc1nc2ccc(C(=O)c3ccccc3)cc2[nH]c1=O)C(=O)Nc1nc2ccccc2[nH]1`, for which the growth inhibition was -4.05% (inactive).
For the molecule `O=C(OCC1OC(OCc2ccccc2)C(OC(=O)c2ccccc2)C1OC(=O)c1ccccc1)c1ccccc1` (stereo not given), the growth inhibition is -2.4% (inactive).
For `NC1=C(O)C(=O)C(c2ccccc2)O1` (stereo not given), the growth inhibition is -4.15% (inactive).
`N#CCc1cn(-c2ccccc2)nn1`: the growth inhibition was -9.5% (inactive).
With `CC(C)=NNC(=S)NC12CC3CC(CC(C3)C1)C2`, the growth inhibition is 25.1% (inactive).
As for `CONCc1ccc(C(=O)NC(C)C)cc1`, the growth inhibition was -5.95% (inactive).
Same read-out and setting: in the case of `NC(=O)OC1CCN(c2cccc(Cl)c2)C1` (stereo not given) it was -16.1% (inactive); in that of `O=C(O)CCn1cnc2c(=S)nc[nH]c21`, -28.4% (inactive); in that of `CCCCCc1ccccn1`, -25.4% (inactive).
Same read-out and setting: in the case of `CC(COC(=O)c1ccc(N)cc1)NC1CCCCC1` (stereo not given) it was 19.6% (inactive); in that of `COc1ccc(CC(=O)NCCc2ccc(OC)c(OC)c2OC)cc1`, -30% (inactive); in that of `C[C@@H](C1CCC2C3C(=CC(=O)[C@@]21C)[C@H](C)[C@]1(CCC(=O)O1)C1OC31)[C@H]1C[C@]2(C)O[C@@](C)(O1)OC2(C)C` (stereo not given in full), -25.9% (inactive).
`Nc1cc(=S)nc(N)[nH]1`: the growth inhibition is 22.4% (inactive).
Turning to `COC(=O)Nc1nc2c(OC)c(OC)c(OC)cc2[nH]1`, the growth inhibition was -3.95% (inactive).
As to `CCc1ccc(NS(=O)(=O)c2ccc3ccccc3c2)cc1`, the growth inhibition was 96.9% (active).
Regarding `N#CC(C(=N/NC(N)=S)/C(=N/NC(N)=S)C(C#N)c1ccc(Cl)cc1)c1ccc(Cl)cc1` (stereo not given), the growth inhibition is -23.9% (inactive).
For `NC1=NC=NCN1c1ccc(N)cc1`, the growth inhibition was 3.85% (inactive).
`CCOC(=O)C1=CC2CCOC2O1` (stereo not given): the growth inhibition is 5.85% (inactive).
As for `COc1cc(CNC(=S)CCCCCCCCCCC(C)C)ccc1O`, the growth inhibition is -4.5% (inactive).
In the case of `CNCCCCCCNc1cc(OC)cc2cccnc12`, the growth inhibition was 56% (inactive).
Regarding `Cc1nn(C(=O)c2ccncc2)c2c1C(c1cccc([N+](=O)[O-])c1)SC(N)=N2` (stereo not given), the growth inhibition is -32.2% (inactive).
In the case of `CCN(CC)CC(=N)N(CC)c1ccccc1`, the growth inhibition is 4.7% (inactive).
Turning to `Cc1c2cnccc2c(C)c2c1c1ccccc1n2CCNCc1ccccc1`, the growth inhibition is 92.7% (active).
Take `O=C(/C=C/c1ccccc1)c1cccc([N+](=O)[O-])c1`: the growth inhibition was 21.4% (inactive).
Regarding `O=C(O)CC(CC(=O)O)c1ccc(F)cc1`, the growth inhibition is -10.2% (inactive).
Regarding `CCCc1nnnn1C12CC3CC(CC(C3)C1)C2`, the growth inhibition is 2.15% (inactive).
`Cc1cc(-c2ccccc2)n(C(C(=O)c2ccccc2)c2ccccc2)n1` (stereo not given): the growth inhibition is -0.15% (inactive).
On the same count and under the same terms, in the case of `CC(=O)OCc1ccc(Cl)cc1Cl` it was 7.25% (inactive); in that of `[N-]=[N+]=Nc1cc(-c2ccccc2)nc2cc3c(cc12)OCO3`, -19.8% (inactive).
Still for that read-out and setting: for `O=S(=O)(NCCNS(=O)(=O)c1ccccc1)c1ccccc1` the value was 10.5% (inactive); for `N#C/C1=C(\N)CCSSSC1`, 17.4% (inactive); for `c1ccc(CCN=C2c3ccccc3-n3cccc32)nc1`, -6.75% (inactive).
As to `O=C1CSC(c2ccccc2)N1O` (stereo not given), the growth inhibition is -22% (inactive).
On the same count and under the same terms, in the case of `CC(=O)OCC1OC(SC2=NC(=O)/C(=C/c3ccccc3)S2)C(OC(C)=O)C(OC(C)=O)C1OC(C)=O` (stereo not given) it was 55.4% (inactive); in that of `CC1(C)CC(=O)C2(C)C(C1O)C2C1C2C(O)C(C)(C)CC(=O)C21C` (stereo not given), -5.3% (inactive).

Another assay is described as follows: NCI Yeast Anticancer Drug Screen. Data for the cln2 rad14 strain (AID 165).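 Also: 0% = growth equal to vehicle treated cultures.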 The conditions noted are these: S. cerevisiae cln2 rad14 strain, at 50.0 µM, hits give high values. An outline of the steps:
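Relative to vehicle controls, growth inhibition of compound-treated cln2 rad14 yeast was recorded.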
For `Cc1cc(O)oc(=O)c1`, the growth inhibition is -44.4% (inactive).
With `CCCCCCCCC1C(CCCCCCCC(=O)OC)C2(Cl)C(Cl)=C(Cl)C1(Cl)C2(Cl)Cl` (stereo not given), the growth inhibition was 3.05% (inactive).
`CCOC(=O)C(=CNc1cccc(Cl)c1)C(=O)OCC`: the growth inhibition was -26.9% (inactive).
For `COc1cc(C2C(C(=O)Nc3ccccc3C)=C(C)NC(C)=C2C(=O)Nc2ccccc2C)ccc1O`, the growth inhibition was -3.15% (inactive).
`O=C(COc1ccc2c(=O)cc(-c3ccc(Cl)cc3)oc2c1)N1CCN(c2ccccc2)CC1`: the growth inhibition is 29.1% (inactive).
With `O=C(Cc1nc2ccc(C(=O)c3ccccc3)cc2[nH]c1=O)C(=O)Nc1nc2ccccc2[nH]1`, the growth inhibition was -17.9% (inactive).
As to `O=C(OCC1OC(OCc2ccccc2)C(OC(=O)c2ccccc2)C1OC(=O)c1ccccc1)c1ccccc1` (stereo not given), the growth inhibition was -3% (inactive).
On to `NC1=C(O)C(=O)C(c2ccccc2)O1` (stereo not given), for which the growth inhibition was -24.2% (inactive).
In the case of `N#CCc1cn(-c2ccccc2)nn1`, the growth inhibition is 5.45% (inactive).
Turning to `CC(C)=NNC(=S)NC12CC3CC(CC(C3)C1)C2`, the growth inhibition is -8.7% (inactive).
As for `CONCc1ccc(C(=O)NC(C)C)cc1`, the growth inhibition is -3.65% (inactive).
`NC(=O)OC1CCN(c2cccc(Cl)c2)C1` (stereo not given): the growth inhibition is 23.5% (inactive).
`O=C(O)CCn1cnc2c(=S)nc[nH]c21`: the growth inhibition is -3.05% (inactive).
Consider `CCCCCc1ccccn1`, for which the growth inhibition was -29.3% (inactive).
Turning to `CC(COC(=O)c1ccc(N)cc1)NC1CCCCC1` (stereo not given), the growth inhibition was 13.7% (inactive).
As to `COc1ccc(CC(=O)NCCc2ccc(OC)c(OC)c2OC)cc1`, the growth inhibition is 8.3% (inactive).
The same measure, in the same setting: for `C[C@@H](C1CCC2C3C(=CC(=O)[C@@]21C)[C@H](C)[C@]1(CCC(=O)O1)C1OC31)[C@H]1C[C@]2(C)O[C@@](C)(O1)OC2(C)C` (stereo not given in full) the value was -4.85% (inactive); for `Nc1cc(=S)nc(N)[nH]1`, 9.55% (inactive).
As to `COC(=O)Nc1nc2c(OC)c(OC)c(OC)cc2[nH]1`, the growth inhibition is -17.9% (inactive).
Same read-out and setting: in the case of `CCc1ccc(NS(=O)(=O)c2ccc3ccccc3c2)cc1` it was 94.6% (active); in that of `N#CC(C(=N/NC(N)=S)/C(=N/NC(N)=S)C(C#N)c1ccc(Cl)cc1)c1ccc(Cl)cc1` (stereo not given), -6.85% (inactive); in that of `NC1=NC=NCN1c1ccc(N)cc1`, -54.4% (inactive).
Consider `CCOC(=O)C1=CC2CCOC2O1` (stereo not given), for which the growth inhibition was -28.7% (inactive).
In the case of `COc1cc(CNC(=S)CCCCCCCCCCC(C)C)ccc1O`, the growth inhibition was -26.4% (inactive).
Same read-out and setting: in the case of `CNCCCCCCNc1cc(OC)cc2cccnc12` it was 7.05% (inactive).
On to `Cc1nn(C(=O)c2ccncc2)c2c1C(c1cccc([N+](=O)[O-])c1)SC(N)=N2` (stereo not given), for which the growth inhibition is 2.1% (inactive).
For the molecule `CCN(CC)CC(=N)N(CC)c1ccccc1`, the growth inhibition was 11.9% (inactive).
With `Cc1c2cnccc2c(C)c2c1c1ccccc1n2CCNCc1ccccc1`, the growth inhibition was -7.75% (inactive).
Regarding `O=C(/C=C/c1ccccc1)c1cccc([N+](=O)[O-])c1`, the growth inhibition is 54.9% (inactive).
With `O=C(O)CC(CC(=O)O)c1ccc(F)cc1`, the growth inhibition was -2.35% (inactive).
For `CCCc1nnnn1C12CC3CC(CC(C3)C1)C2`, the growth inhibition is 2.2% (inactive).
Turning to `Cc1cc(-c2ccccc2)n(C(C(=O)c2ccccc2)c2ccccc2)n1` (stereo not given), the growth inhibition is -5.6% (inactive).
Consider `CC(=O)OCc1ccc(Cl)cc1Cl`, for which the growth inhibition is 7.4% (inactive).
`[N-]=[N+]=Nc1cc(-c2ccccc2)nc2cc3c(cc12)OCO3`: the growth inhibition is -16.4% (inactive).
On to `O=S(=O)(NCCNS(=O)(=O)c1ccccc1)c1ccccc1`, for which the growth inhibition is -44.5% (inactive).
For `N#C/C1=C(\N)CCSSSC1`, the growth inhibition was 21.3% (inactive).
On the same count and under the same terms, in the case of `c1ccc(CCN=C2c3ccccc3-n3cccc32)nc1` it was -28.1% (inactive); in that of `O=C1CSC(c2ccccc2)N1O` (stereo not given), -51.5% (inactive); in that of `CC(=O)OCC1OC(SC2=NC(=O)/C(=C/c3ccccc3)S2)C(OC(C)=O)C(OC(C)=O)C1OC(C)=O` (stereo not given), 15.8% (inactive).
In the case of `CC1(C)CC(=O)C2(C)C(C1O)C2C1C2C(O)C(C)(C)CC(=O)C21C` (stereo not given), the growth inhibition is -6.75% (inactive).
